The text below walks through data of PubChem BioAssay AID1851 (National Center for Advancing Translational Sciences (NCATS), 2009).

As usually defined, the AC50 is the concentration giving half of the maximal activity seen.

Each structure is given as a SMILES string. Out of some 16,000 compounds screened, about 5,800 (36%) were called active. Another 23% or so got no clear call; they are omitted. The list shows a part of the results. A number with no mark means an inactive call. The call rests on the fitted dose curve; in most records, active means well fitted curve in the direction sought with a large enough effect; inconclusive means small, poorly fitted or top-dose-only effect, or effect the other way; inactive means no such curve, though single readings can be large or run the other way.
On the % scale 0 is the no-effect control and ±100 the full control effect.

This experiment deals with Cytochrome P450 2C19 (Homo sapiens) (UniProt P33261). The experiment can be described thus: Cytochrome panel assay with activity outcomes. The settings on record: recombinant CYP, pro-luciferin dealkylation, luminescence, p450-cyp2c19; series mostly up to 57.1 µM; activity, negative = inhibition: at the top concentration.
Chain of Cytochrome P450 2C19 (Homo sapiens) (P33261 whole entry, looked up): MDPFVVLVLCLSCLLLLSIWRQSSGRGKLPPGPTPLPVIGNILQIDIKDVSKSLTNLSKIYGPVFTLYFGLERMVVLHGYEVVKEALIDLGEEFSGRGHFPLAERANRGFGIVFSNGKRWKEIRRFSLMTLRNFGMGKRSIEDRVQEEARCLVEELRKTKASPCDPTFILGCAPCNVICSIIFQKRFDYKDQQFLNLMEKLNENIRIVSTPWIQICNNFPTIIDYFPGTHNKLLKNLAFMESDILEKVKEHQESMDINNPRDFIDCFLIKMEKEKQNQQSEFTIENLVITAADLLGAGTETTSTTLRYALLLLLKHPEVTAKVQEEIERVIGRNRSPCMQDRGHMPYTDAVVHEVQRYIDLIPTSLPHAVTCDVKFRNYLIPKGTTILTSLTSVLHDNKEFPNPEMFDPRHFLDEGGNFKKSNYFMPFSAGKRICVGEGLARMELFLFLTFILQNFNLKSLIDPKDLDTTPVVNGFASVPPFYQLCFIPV
For the molecule `O=C(Nc1ccccc1)N1CCCC2(CCN(C(=O)c3ccco3)CC2)C1`, the “activity, negative = inhibition” value was -38.7%.
As to `C=CCNC(=O)/C(=C\C=C\c1ccccc1)NC(=O)c1ccc(OCCCC)cc1`, the AC50 was 14.1 µM (active).
On the same count and under the same terms, the same measure for `Cc1cc(=O)oc2cc(O)ccc12`: “inactive”.
Turning to `CC(Oc1ccc(Cl)cc1)c1ccnn1S(=O)(=O)c1ccccc1` (stereo not drawn), the AC50 was 0.501 µM (active).
On the same count and under the same terms, the result for `COCCNc1ncnc2ccc(-c3ccccc3C(F)(F)F)cc12` reads 6.31 µM (active); that for `CCCC/C=C/C(NC(=O)c1ccccc1)c1ccccc1` (stereo not drawn), 7.94 µM (active).
Consider `c1ccc2nc(C3=NCCN3)cnc2c1`, for which the “activity, negative = inhibition” value is 21.6%.
Regarding `Nc1ccc(N2C(=O)c3ccccc3C2=O)c(Cl)c1`, the “activity, negative = inhibition” value is -14.9%.
On the same count and under the same terms, the same measure for `CCCn1c(N)[n+](CC(=O)c2ccco2)c2ccccc21`: -19%.
On to `COc1ccc(CNc2nc3nc4c(c(=O)n3[nH]2)CCC4)cc1`, for which the “activity, negative = inhibition” value was -14.3%.
Same read-out and setting: the same measure for `O=c1ccnc(SCc2ccc(Cl)cc2)[nH]1`: -32.7% [at 11.4 µM].
Regarding `O=C(O)c1ccc(NS(=O)(=O)Cc2ccccc2)cc1`, the “activity, negative = inhibition” value was -9.9% [at 11.4 µM].
As to `O=C1c2cccc3c(Cl)ccc(c23)C(=O)N1O`, the “activity, negative = inhibition” value was -13.7%.
Still for that read-out and setting: the result for `O=C(c1cccc(F)c1)N1CCC[C@@]2(CCN(c3ccccc3)C2)C1` reads 4.02%.
With `O=C(O)/C=C\C(=O)N1Cc2cc3ccccc3nc2C1`, the “activity, negative = inhibition” value was 21.9% [at 11.4 µM].
In the case of `COC(=O)c1c(C)nc2ccccc2c1C(=O)O`, the “activity, negative = inhibition” value was 3.75%.
As for `CCN1C(=O)[C@H]2[C@H]3[C@H](O)[C@H](O)C/C(=N/O[C@@H]4O[C@@H](COC(C)=O)[C@@H](OC(C)=O)[C@@H](OC(C)=O)[C@H]4OC(C)=O)[C@@H]3CC[C@@H]2C1=O`, the activity, negative = inhibition was 13.6% [at 11.4 µM].
The same measure, in the same setting: the same measure for `Cc1ccc(S(=O)(=O)Oc2cc(S(=O)(=O)O)cc3cc(S(=O)(=O)O)cc(N)c23)cc1`: 7.86% [at 11.4 µM].
Turning to `O=C(O)c1cc2cc(Cc3cccnc3)ccc2o1`, the “activity, negative = inhibition” value was 34.7%.
Same read-out and setting: the result for `CC1(C)O[C@H]2[C@@H](c3[nH]nc4c(=O)[nH]c(=O)[nH]c34)OC[C@H]2O1` reads 9.71% [at 11.4 µM]; that for `O=C(NCc1ccccc1)c1ccc2c(c1)C(=O)N(CC1CCCO1)C2=O` (stereo not drawn), -23.3%.
On the same count and under the same terms, the result for `O=C1[C@H]2[C@H]3[C@H](O)[C@H](O)C/C(=N/OC[C@@H](O)COCc4ccco4)[C@H]3CC[C@@H]2C(=O)N1Cc1ccc2c(c1)OCO2` reads 4.07% [at 11.4 µM].
With `Clc1ccc(COn2c(-c3ccccc3)nc3ccccc32)cc1`, the AC50 is 0.141 µM (active).
Consider `Fc1ccccc1OCCCCSc1ncccn1`, for which the AC50 was 3.98 µM (active).
Consider `CN(NC(=O)NN)c1ncc(C(F)(F)F)cc1Cl`, for which the AC50 was 10 µM (active).
In the case of `Cc1cccc(N(CC(=O)NC2CCCC2)C(=O)c2cc3cc4cccc(C)c4nc3s2)c1C`, the AC50 is 3.98 µM (active).
Same read-out and setting: the result for `CCOc1cc(CNc2ccc(OC)cc2)cc(Br)c1OCC(=O)NC(C)(C)C` reads 5.62 µM (active).
Regarding `CCC/C=C(\CCC)C(NS(=O)(=O)c1ccc(C(F)(F)F)cc1)c1ccc(-c2ccccc2)cc1` (stereo not drawn), the AC50 was 7.94 µM (active).
Take `CCN(c1nc(N)c(C(=O)N=C(N)N)nc1Cl)C(C)C`: the “activity, negative = inhibition” value is -25.6%.
`Cc1cnc(CNc2ncncc2-c2ccc3c(c2)OCO3)cn1`: the “activity, negative = inhibition” value was -31.6%.
Take `CCC(Sc1nc2n[nH]c(C)c2c(=N)n1-c1cccc(Cl)c1)C(=O)NCCOC` (stereo not drawn): the AC50 is 10 µM (active).
On the same count and under the same terms, the result for `CCOC(=O)C1=C(C)NC(C)=C(C(=O)OCC)C1c1sccc1C` reads 1.78 µM (active); that for `O=C(CC(NS(=O)(=O)c1ccc(Cl)cc1)c1ccco1)NCc1ccco1` (stereo not drawn), 7.94 µM (active).
Take `O=c1[nH]ccc2c(O)cccc12`: the “activity, negative = inhibition” value is 11.1%.
With `CN(C)c1ccc(-c2cncnc2NCc2cccnc2)cc1`, the AC50 was 0.0316 µM (active).
As for `CCc1nnc(NC(=O)c2c(C)nn(-c3ccccc3)c2Cl)s1`, the AC50 was 20 µM (active).
Same read-out and setting: the result for `COc1cc2c(cc1NC(=O)Nc1ccccc1)oc1ccccc12` reads 3.55 µM (active); that for `N#Cc1cccc(-c2nc(Nc3ccncc3)c3ccccc3n2)c1`, “inactive”; that for `CCCCn1c(NCc2ccccc2NS(=O)(=O)c2ccc(C)cc2)nc2ccccc21`, 1.26 µM (active).
As to `COc1ccccc1CNc1ncncc1-c1cccnc1`, the AC50 was 10 µM (active).
Take `CC1CCN(CCc2nc3cc(NC(=O)NC4CCCCC4)ccc3n2C)CC1`: the “activity, negative = inhibition” value is -5.62%.
On the same count and under the same terms, the same measure for `CC(C)=NNc1ncnc2nc[nH]c12`: 43.1% [at 11.4 µM].
On the same count and under the same terms, the result for `NC(N)=NC(N)=Nc1ccc(S(N)(=O)=O)cc1` reads 28.1% [at 11.4 µM].
Same read-out and setting: the result for `Nc1[nH]n2c(=O)c3c(nc2c1N=Nc1ccccc1)CCCC3` reads -28.5%.
Consider `CCOC(=O)c1ccccc1N/C=C1\CCCCC1=O`, for which the AC50 is 22.4 µM (active).
On the same count and under the same terms, the same measure for `CC(C)C1NC(=S)N(Cc2ccccc2)C1=O` (stereo not drawn): 2 µM (active).
`CC(C)C(NS(=O)(=O)c1cccs1)C(=O)NCCN1CCN(c2ccccc2)CC1` (stereo not drawn): the concentration at half-maximal activity (AC50) was 14.1 µM (active).
For `O=c1c([N+](=O)[O-])cc(C(F)(F)F)cn1Cc1c(Cl)cccc1Cl`, the AC50 was 7.08 µM (active).
